Laboratory results published in the supplement of paper PMC10849652.
Of roughly 7,900 targets only a part is listed; those with a hit were picked by preference. About 0.6% of all pairs of compound and target were hits. Values without a mark were called inactive.

Columns and labels:
Assay in all cases: log2 fold change, soluble protein after heating vs DMSO (PISA); higher = thermal stabilisation; K562 cells, 10 uM, 30 min; active = over 0.2 and 3.5 SD of the protein, either way, in both replicates (recomputed)
bafetinib = compound: Cc1ccc(NC(=O)c2ccc(CN3CC[C@H](N(C)C)C3)c(C(F)(F)F)c2)cc1Nc1nccc(-c2cncnc2)n1 [bafetinib]
How it was run: (§1)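 K562 cells at 2×10^6 cells/mL were treated with 10 μM compound for 30 min. Aliquots were heated for 3 min across 48°C-58°C, pooled, and extracted in PBS with 0.5% NP-40 at 4°C; soluble protein was the supernatant after 21,000xg for 90 min. Soluble protein was quantified by TMTpro 16plex LC-MS/MS with channel sums equalised, and reported as log2 fold change in thermal stability against DMSO controls, with values from duplicates.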

[1] = compound: Cc1cccc(CC(=O)N2CCc3c2ccc(-c2cn(C)c4ncnc(N)c24)c3F)n1
How it was run: as §1

nilotinib = compound: Cc1cn(-c2cc(NC(=O)c3ccc(C)c(Nc4nccc(-c5cccnc5)n4)c3)cc(C(F)(F)F)c2)cn1 [nilotinib]
How it was run: as §1

[2] = compound: Cc1nc(Nc2n[nH]c3c2CN(C(=O)N[C@H](CN(C)C)c2ccccc2)C3(C)C)c2sccc2n1
How it was run: as §1

dasatinib = compound: Cc1nc(Nc2ncc(C(=O)Nc3c(C)cccc3Cl)s2)cc(N2CCN(CCO)CC2)n1 [dasatinib]
How it was run: as §1

[3] = compound: Cc1ncc(-c2ccnc(Nc3ccc(S(C)(=O)=O)cc3)n2)n1C(C)C
How it was run: as §1

[4] = compound: Cn1cc(-c2ccc3c(c2)CCN3C(=O)Cc2cccc(C(F)(F)F)c2)c2c(N)ncnc21
How it was run: as §1

[5] = compound: Cn1cc(-c2ccc3nnc(C(F)(F)c4ccc5ncccc5c4)n3n2)cn1
How it was run: as §1

tipifarnib = compound: Cn1cncc1[C@@](N)(c1ccc(Cl)cc1)c1ccc2c(c1)c(-c1cccc(Cl)c1)cc(=O)n2C [tipifarnib]
How it was run: as §1

mubritinib = compound: FC(F)(F)c1ccc(/C=C/c2nc(COc3ccc(CCCCn4ccnn4)cc3)co2)cc1 [mubritinib]
How it was run: as §1

Sequence of UniProt P00374 (P00374 whole entry, looked up): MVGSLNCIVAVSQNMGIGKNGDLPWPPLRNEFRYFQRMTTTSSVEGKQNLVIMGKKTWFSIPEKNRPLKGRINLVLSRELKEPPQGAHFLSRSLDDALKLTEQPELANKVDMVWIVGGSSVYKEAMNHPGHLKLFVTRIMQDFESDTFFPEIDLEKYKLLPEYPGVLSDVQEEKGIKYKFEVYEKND
Sequence of UniProt Q9NVR5 (Q9NVR5 whole entry, looked up): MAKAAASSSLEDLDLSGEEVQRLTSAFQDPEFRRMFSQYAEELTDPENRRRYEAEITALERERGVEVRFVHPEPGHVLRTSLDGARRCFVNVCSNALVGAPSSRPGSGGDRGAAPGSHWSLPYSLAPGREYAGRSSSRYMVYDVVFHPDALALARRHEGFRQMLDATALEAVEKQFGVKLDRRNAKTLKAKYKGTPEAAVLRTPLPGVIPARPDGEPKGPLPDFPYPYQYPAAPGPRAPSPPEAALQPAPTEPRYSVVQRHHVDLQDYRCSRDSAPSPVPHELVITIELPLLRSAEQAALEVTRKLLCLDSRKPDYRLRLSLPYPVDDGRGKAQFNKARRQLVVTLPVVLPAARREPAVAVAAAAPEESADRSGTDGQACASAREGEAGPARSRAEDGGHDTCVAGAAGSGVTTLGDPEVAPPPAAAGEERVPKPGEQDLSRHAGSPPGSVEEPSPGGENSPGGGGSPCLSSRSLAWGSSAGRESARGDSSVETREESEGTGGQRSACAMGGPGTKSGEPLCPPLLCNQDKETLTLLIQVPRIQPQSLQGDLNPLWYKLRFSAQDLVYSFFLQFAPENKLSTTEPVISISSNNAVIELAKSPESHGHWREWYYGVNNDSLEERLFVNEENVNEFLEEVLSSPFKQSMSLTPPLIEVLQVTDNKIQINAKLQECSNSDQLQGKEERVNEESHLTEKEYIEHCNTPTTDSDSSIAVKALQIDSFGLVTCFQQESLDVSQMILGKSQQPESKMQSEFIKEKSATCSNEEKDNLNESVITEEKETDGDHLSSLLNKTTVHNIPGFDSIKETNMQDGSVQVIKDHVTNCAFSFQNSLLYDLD
Sequence of UniProt Q9H4H8 (Q9H4H8 whole entry, looked up): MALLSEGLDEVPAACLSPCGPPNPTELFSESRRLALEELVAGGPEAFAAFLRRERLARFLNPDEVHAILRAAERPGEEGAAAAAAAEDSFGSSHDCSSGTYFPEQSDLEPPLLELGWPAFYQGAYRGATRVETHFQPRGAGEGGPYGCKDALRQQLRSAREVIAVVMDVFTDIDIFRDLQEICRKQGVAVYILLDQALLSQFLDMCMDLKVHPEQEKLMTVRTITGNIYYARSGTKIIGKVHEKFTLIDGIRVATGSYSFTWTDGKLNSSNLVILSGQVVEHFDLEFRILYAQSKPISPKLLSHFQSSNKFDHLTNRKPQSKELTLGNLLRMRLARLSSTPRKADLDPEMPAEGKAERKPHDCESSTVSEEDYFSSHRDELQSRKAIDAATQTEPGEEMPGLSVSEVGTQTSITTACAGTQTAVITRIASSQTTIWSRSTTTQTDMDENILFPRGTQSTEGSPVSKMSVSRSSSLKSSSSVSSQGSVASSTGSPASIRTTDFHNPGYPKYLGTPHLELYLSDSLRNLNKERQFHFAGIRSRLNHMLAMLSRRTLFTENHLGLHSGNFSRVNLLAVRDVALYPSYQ
Sequence of UniProt P17844 (P17844 whole entry, looked up): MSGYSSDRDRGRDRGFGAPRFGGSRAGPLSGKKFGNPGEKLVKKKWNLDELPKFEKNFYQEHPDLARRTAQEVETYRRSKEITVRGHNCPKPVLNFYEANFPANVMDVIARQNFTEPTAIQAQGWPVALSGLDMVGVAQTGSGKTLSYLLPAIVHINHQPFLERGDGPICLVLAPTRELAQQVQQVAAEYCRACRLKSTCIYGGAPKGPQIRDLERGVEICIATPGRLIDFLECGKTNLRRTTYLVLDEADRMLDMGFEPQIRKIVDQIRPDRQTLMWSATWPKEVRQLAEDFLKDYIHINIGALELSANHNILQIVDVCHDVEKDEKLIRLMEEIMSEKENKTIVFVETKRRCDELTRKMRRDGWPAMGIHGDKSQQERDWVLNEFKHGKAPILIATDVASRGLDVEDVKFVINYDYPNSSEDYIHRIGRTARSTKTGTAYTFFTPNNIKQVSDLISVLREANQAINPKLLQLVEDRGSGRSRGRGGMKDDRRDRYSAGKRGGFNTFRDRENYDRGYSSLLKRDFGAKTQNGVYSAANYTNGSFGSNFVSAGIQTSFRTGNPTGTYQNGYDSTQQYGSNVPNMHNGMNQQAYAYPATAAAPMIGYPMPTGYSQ
Sequence of UniProt P50570 (P50570 whole entry, looked up): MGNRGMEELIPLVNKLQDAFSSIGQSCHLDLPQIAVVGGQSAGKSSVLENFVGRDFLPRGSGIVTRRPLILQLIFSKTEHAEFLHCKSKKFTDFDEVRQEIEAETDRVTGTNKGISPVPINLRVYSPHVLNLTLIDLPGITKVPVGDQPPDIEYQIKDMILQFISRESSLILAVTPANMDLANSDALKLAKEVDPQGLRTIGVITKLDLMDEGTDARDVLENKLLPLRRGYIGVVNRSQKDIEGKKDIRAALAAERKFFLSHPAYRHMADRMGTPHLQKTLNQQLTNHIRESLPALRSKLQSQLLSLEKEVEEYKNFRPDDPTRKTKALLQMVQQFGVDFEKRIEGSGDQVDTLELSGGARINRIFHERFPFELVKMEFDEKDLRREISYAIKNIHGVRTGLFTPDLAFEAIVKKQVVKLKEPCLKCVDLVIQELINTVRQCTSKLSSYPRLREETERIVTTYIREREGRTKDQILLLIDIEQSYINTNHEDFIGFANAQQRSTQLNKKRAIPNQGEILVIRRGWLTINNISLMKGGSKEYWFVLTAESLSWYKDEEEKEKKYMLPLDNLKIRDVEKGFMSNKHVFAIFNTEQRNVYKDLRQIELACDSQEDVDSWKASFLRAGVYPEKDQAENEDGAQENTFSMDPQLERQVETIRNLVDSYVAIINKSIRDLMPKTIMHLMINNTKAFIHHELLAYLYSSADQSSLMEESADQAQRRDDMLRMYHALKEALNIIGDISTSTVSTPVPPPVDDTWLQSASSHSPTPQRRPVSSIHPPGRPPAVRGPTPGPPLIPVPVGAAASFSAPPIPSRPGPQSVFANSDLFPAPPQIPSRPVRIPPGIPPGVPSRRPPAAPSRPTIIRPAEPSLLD
Sequence of UniProt Q96KC8 (Q96KC8 whole entry, looked up): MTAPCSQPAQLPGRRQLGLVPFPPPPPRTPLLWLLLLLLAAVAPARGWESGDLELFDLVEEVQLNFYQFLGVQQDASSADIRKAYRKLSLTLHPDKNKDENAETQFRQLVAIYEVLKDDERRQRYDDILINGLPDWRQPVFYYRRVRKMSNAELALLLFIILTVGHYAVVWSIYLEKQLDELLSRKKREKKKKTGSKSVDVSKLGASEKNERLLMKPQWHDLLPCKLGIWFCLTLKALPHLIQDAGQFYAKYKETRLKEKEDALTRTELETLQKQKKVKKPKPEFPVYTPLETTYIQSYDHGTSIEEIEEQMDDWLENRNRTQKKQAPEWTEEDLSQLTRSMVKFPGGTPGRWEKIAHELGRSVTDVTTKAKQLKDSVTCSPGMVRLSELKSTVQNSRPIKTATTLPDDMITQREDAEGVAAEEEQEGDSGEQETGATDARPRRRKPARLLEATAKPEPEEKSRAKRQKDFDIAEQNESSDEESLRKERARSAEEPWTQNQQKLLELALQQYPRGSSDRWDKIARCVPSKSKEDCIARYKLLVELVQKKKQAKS
Sequence of UniProt Q9BU89 (Q9BU89 whole entry, looked up): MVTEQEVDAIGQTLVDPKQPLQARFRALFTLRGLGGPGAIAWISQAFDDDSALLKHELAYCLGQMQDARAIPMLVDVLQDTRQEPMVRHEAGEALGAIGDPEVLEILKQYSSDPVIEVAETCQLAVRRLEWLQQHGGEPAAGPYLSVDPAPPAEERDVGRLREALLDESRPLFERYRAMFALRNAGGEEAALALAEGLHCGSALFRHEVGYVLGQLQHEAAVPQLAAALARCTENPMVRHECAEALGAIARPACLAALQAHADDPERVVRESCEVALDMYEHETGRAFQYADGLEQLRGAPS
Sequence of UniProt Q96G46 (Q96G46 whole entry, looked up): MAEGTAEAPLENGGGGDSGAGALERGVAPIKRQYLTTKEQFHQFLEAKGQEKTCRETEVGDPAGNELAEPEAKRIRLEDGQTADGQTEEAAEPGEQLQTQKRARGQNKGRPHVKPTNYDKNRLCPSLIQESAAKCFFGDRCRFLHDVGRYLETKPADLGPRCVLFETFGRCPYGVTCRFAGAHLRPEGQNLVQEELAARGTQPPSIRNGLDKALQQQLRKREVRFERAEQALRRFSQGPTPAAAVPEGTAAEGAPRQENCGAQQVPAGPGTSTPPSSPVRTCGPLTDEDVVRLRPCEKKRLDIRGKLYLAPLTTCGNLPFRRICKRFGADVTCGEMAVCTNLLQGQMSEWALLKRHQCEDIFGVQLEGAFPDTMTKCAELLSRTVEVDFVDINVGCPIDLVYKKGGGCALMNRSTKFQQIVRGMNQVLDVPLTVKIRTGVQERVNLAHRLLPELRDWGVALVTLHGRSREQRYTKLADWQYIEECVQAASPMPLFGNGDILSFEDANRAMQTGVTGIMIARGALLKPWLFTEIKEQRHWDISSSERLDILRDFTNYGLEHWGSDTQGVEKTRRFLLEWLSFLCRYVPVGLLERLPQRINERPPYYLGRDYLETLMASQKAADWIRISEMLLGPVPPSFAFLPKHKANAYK
Sequence of UniProt Q6IAN0 (Q6IAN0 whole entry, looked up): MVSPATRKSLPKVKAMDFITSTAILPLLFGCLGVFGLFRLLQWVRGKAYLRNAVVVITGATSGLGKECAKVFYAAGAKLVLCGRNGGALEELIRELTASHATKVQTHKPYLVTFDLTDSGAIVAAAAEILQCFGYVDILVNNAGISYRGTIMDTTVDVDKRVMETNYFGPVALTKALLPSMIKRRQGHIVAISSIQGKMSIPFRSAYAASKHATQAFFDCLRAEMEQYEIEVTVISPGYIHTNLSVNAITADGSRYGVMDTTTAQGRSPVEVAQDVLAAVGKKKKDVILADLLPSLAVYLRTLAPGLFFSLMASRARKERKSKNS

| Target | log2 fold change (bafetinib) | log2 fold change [1] | log2 fold change (nilotinib) | log2 fold change [2] | log2 fold change (dasatinib) | log2 fold change [3] | log2 fold change [4] | log2 fold change [5] | log2 fold change (tipifarnib) | log2 fold change (mubritinib) |
| --- | --- | --- | --- | --- | --- | --- | --- | --- | --- | --- |
| EXOC2 (UniProt Q96KP1) | 0.021 | -0.089 | -0.002 | -0.135 | -0.301 | 0.028 | -0.011 | -0.081 | -0.066 | 0.035 |
| CUX1 isoform 3 (UniProt P39880) | -0.054 | -0.032 | -0.008 | -0.06 | -0.016 | 0.044 | 0.023 | 0.08 | 0.046 | 0.037 |
| DAXX (UniProt Q9UER7) | -0.119 | -0.089 | 0.055 | -0.106 | -0.034 | 0 | 0.061 | -0.016 | 0.034 |  |
| DUS3L (UniProt Q96G46) | -0.041 | -0.02 | -0.073 | -0.059 | -0.005 | 0.021 | -0.064 | -0.017 | 0.053 | -0.115 |
| ESYT1 isoform 2 (UniProt Q9BSJ8) | 0.112 | 0.137 | -0.088 | -0.208 | -0.147 | 0.022 | -0.059 | -0.06 | 0.007 | -0.092 |
| DNAAF2 (UniProt Q9NVR5) | -0.075 | 0.057 | 0.023 | 0.002 | -0.049 | 0 | -0.037 | 0.036 | 0.004 | 0.026 |
| DDX4 (UniProt Q9NQI0) | 0.244 | -0.511 | -0.172 | -0.187 | 0.107 | -0.068 | -0.217 | 0.052 | 0.268 | -0.484 |
| ERCC6 (UniProt Q03468) | -0.775 (active) | -0.016 | 0.041 | -0.087 | -0.043 | -0.021 | 0.129 | -0.094 | 0.019 | 0.059 |
| EPHX2 (UniProt E5RI53) | -0.17 |  |  |  |  |  |  |  |  |  |
| DHFR (UniProt P00374) | 0.191 | 0.026 | 0.185 | -0.022 | -0.187 | 0.076 | 0 | 0.182 | 0.177 | -0.225 |
| FAM83D (UniProt Q9H4H8) | -0.022 | 0.145 | -0.069 | -0.088 | -0.241 | 0.016 | -0.073 | -0.027 | -0.107 | 0.023 |
| ERCC2 (UniProt P18074) | 0.094 | 0.061 | -0.014 | -0.175 | -0.185 | -0.022 | 0.05 | 0.01 | -0.062 | 0.114 |
| EXOC4 (UniProt Q96A65) | 0.012 | 0.11 | -0.068 | -0.155 | -0.15 | -0.031 | -0.026 | 0.013 | -0.088 | 0.078 |
| CUEDC2 (UniProt Q9H467) | -0.072 | 0.003 | -0.006 | -0.045 | 0.049 | -0.055 | 0.02 | -0.009 | 0.028 | 0.042 |
| DNAJC1 (UniProt Q96KC8) | -0.185 | -0.026 | -0.035 | 0.016 | -0.064 | 0.002 | 0.028 | 0.047 | 0.039 | 0.041 |
| DYRK1A isoform 2 (UniProt Q13627) | -0.073 | 0.02 | -0.005 | -0.056 | -0.098 | -0.047 | 0.021 | -0.046 | -0.042 | 0.034 |

| Target | log2 fold change (bafetinib) | log2 fold change [1] | log2 fold change (nilotinib) | log2 fold change [2] | log2 fold change (dasatinib) | log2 fold change [3] | log2 fold change [4] | log2 fold change [5] | log2 fold change (tipifarnib) | log2 fold change (mubritinib) |
| --- | --- | --- | --- | --- | --- | --- | --- | --- | --- | --- |
| DNM2 (UniProt P50570) | -0.035 | 0 | -0.054 | -0.003 | -0.099 | 0 | 0.075 | 0.007 | -0.071 | 0.017 |
| DDX5 (UniProt P17844) | 0.272 | 0.018 | 0.166 | -0.092 | -0.19 | 0.076 | 0.029 | 0.046 | -0.155 | 0.326 |
| CUTA isoform 2 (UniProt O60888) | -0.148 | 0.1 | 0.016 | 0.016 | 0 | -0.01 | 0.07 | 0.09 | 0.123 | 0.028 |
| DCTN1 isoform 4 (UniProt Q14203) | 0.057 | 0.037 | -0.052 | -0.052 | -0.256 | -0.018 | 0.003 | -0.015 | -0.054 | 0.038 |
| DCAF13 (UniProt Q9NV06) | 0.178 | 0 | 0.006 | 0.102 | 0.077 | -0.05 | -0.249 | -0.173 | 0.193 | -0.106 |
| CWC27 (UniProt Q6UX04) | -0.147 | -0.059 | -0.058 | -0.094 | -0.087 | 0.132 | 0.056 | 0.022 | -0.146 | 0.109 |
| DHPS (UniProt M0R1T2) | 0.081 |  |  |  |  |  |  |  |  |  |
| CTSB (UniProt P07858) | -0.842 (active) | -0.038 | 0.001 | -0.028 | -0.008 | -0.029 | 0.014 | 0.033 | 0.008 | -0.007 |
| DCTPP1 (UniProt Q9H773) | -0.053 | 0.105 | 0.008 | -0.013 | 0.068 | -0.025 | 0.073 | 0.029 | 0.074 | 0.047 |
| DCAF10 (UniProt Q5QP82) | -0.002 | -0.069 | -0.052 | 0.041 | 0.026 | -0.047 | 0.012 | 0.007 | -0.054 | -0.002 |
| EXTL2 (UniProt Q9UBQ6) | -0.041 | 0.021 | -0.02 | 0.006 | -0.008 | -0.059 | -0.039 | -0.064 | 0.014 | 0.029 |
| DYNC1I2 isoform 5 (UniProt Q13409) | -0.071 | -0.018 | 0.015 | 0.002 | -0.012 | 0.011 | 0.003 | -0.008 | -0.038 | 0.046 |
| DOHH (UniProt Q9BU89) | 0.653 (active) | 0.008 | 0.035 | -0.169 | 0.013 | -0.054 | -0.089 | 0.022 | 0.014 | 0.03 |
| DHRS7B (UniProt Q6IAN0) | 0.001 | 0.213 | 0.114 | 0.01 | -0.066 | 0.056 | 0.047 | -0.113 | 0.008 | -0.023 |
| EXOC7 (UniProt Q9UPT5) | -0.026 | 0.014 | -0.046 | -0.139 | -0.234 | -0.035 | 0.002 | 0 | -0.089 | -0.011 |
| FADS1 (UniProt F5GYH4) | 0.034 |  |  |  |  |  |  |  |  |  |
